Source: PubChem (several laboratories)
SKN-1 inh = C. elegans SKN-1 inhibition; C. elegans VP596 Pgst-4::GFP/RFP ratio, acrylamide-induced, 24 h; inhibition, % at 21.8 µM; 0.49% of 360,000 active;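 active = interference check ratio from 0.5 to 1.5 plus GFP to RFP signal ratio inhibition reaching or exceeding a fixed threshold, cut at about 30% in these data, passing the limit was not always enough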
CHRM1 agonist = agonists of human M1 muscarinic receptor. P11229. CHO-K1 hM1, Fluo-8 calcium fluorescence, agonist mode; 0% DMSO, 100% acetylcholine EC100. activation, % at 3 µM. 0.33% of 360,000 active. AID 588814;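 active = activation above the run's mean compound activation plus 3 SD, cut at about 16% in these data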;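 also: peak over basal fluorescence ratio within a 140 s kinetic read after compound addition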
Target sequence (P11229 whole entry, looked up): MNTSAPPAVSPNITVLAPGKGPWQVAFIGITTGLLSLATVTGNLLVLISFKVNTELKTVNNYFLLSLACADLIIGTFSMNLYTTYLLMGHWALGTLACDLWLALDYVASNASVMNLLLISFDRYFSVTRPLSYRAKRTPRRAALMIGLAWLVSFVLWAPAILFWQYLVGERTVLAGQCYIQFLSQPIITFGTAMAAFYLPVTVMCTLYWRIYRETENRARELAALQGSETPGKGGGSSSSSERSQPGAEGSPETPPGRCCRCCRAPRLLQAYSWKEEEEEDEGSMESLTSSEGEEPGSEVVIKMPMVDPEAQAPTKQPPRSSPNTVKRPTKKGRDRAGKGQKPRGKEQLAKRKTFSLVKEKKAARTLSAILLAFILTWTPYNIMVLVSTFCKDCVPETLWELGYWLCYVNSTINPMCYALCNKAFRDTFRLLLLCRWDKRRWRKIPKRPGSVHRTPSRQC
CHRM1 antagonist = blocks human M1 muscarinic receptor; inhibition, % at 3 µM; CHO-K1 hM1, Fluo-8 calcium fluorescence, ACh EC80 antagonist; 1.3% of 360,000 active; P11229; AID 588852;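 active = percent inhibition above its own plate's cutoff, namely the mean of that plate's compound wells plus 3 SD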;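 also: peak over basal fluorescence ratio during 140 s after agonist addition; 0% = ACh EC80 plus DMSO and 100% = DMSO alone without agonist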
Myeloid diff MLP = compounds promoting myeloid differentiation | ER-HoxA9 myeloid progenitors, lysozyme-GFP differentiation, flow cytometry | calls only at 10 µM | 1% of 360,000 active | AID 624256;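 active = normalized GFP-positive differentiation at or above the plate's own cutoff, the solvent-only control mean plus 3 SD; inconclusive = no clear call, values can overlap the other calls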;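 also: cells exposed to compound for four days before flow analysis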
ATG4B inh = ATG4B (human) cysteine protease inhibition; Q9Y4P1; ATG4B cleavage of LC3-PLA2, NBD-HPC fluorescence, 1 h; inhibition, % at 8.33 µM; 0.51% of 340,000 active; AID 504462; in the data active = inhibition above about 40%
CHRM1 PAM = positive allosteric modulators of human M1 muscarinic receptor. P11229. CHO-K1 hM1, Fluo-8 calcium fluorescence, ACh EC20; 0% = ACh EC20, 100% = maximal ACh. activation, % at 3 µM. 0.088% of 360,000 active. AID 588819; in the data active = activation above about 19%, passing the limit was not always enough
The depositor's hits bear a star; i = inactive; ? = inconclusive; / = no result shown; + = active, no number; ! = not active in a repeat. Only some compounds are listed: those with a hit (about 3.5% of all), similar ones and a draw of the others.

SMILES	SKN-1 inh	CHRM1 agonist	CHRM1 antagonist	Myeloid diff MLP	ATG4B inh	CHRM1 PAM
O=C1/C(=C/c2ccco2)CCc2ccccc21	65.2*	-8.9	-2.2	i	21.1	4.9
CC1(Cc2ccc(OC(F)(F)F)cc2)C(=O)Nc2ccc(OC(F)(F)F)cc21 (stereo not given)	37.9*	-4.6	-5.3	i	/	0.7
CN1CCN(c2ccc(NC(=O)c3cccc(S(=O)(=O)N4CCCC4)c3)cc2)CC1	-15.5	-8.4	46.6*	i	2.5	-26.2
CN(C)C(CNC(=O)c1ccc(NC(=O)c2cccs2)cc1)c1ccccc1 (stereo not given)	4.3	-11.9	20.5	i	-14.3	-24.8
COCCOC(=O)c1[nH]c2c(c1C)C(=O)C(C(=O)OC)C(C)C2 (stereo not given)	-3.1	-1.1	-6.7	i	1.2	-0.8
CC(=O)c1c(C)[nH]c(C(=O)CN2C(=O)NC(C)(c3ccc4c(c3)OCO4)C2=O)c1C (stereo not given)	12.3	9.6	-3.1	i	-6.1	2.7
CCCCC1(c2ccc(F)cc2)NC(=O)N(CC(=O)Nc2ccc(N3CCOCC3)cc2)C1=O (stereo not given)	20.6	16.5*	-2.0	i	-3.0	9.2
Cc1ccc(S(=O)(=O)N2CCN(c3nc(CN4CCCC4)nc4sc(C)c(C)c34)CC2)cc1	0.1	-5.8	20.2	i	34.1	-26.8
CCCCCC/C=N/Nc1nnc(Cc2ccc(OC)c(OC)c2)c(=O)[nH]1	11.9	-0.9	-13.5	+	-1.7	10.9
CN(C)CCCNCCCNC(=O)c1ccncc1	-0.2	-4.2	-4.8	+	-3.0	9.1
Cc1ccc(-c2nc3cc(NC(=O)C(C)C)ccc3o2)cc1C	-14.8	-2.4	-3.9	i	-2.0	4.7
COc1ccc(-c2cc(C(=O)N(C)CC(=O)Nc3cccc(F)c3)c3ccccc3n2)cc1OC	15.7	2.9	36.7*	i	/	-15.4
Fc1ccccc1-c1nc(-c2ccncc2)no1	46.0*	-1.9	-17.3	i	-4.5	11.8
COc1ccc(NC(=O)C2(C)Cc3c(-c4cccc(C(F)(F)F)c4)ccnc3O2)cc1OC (stereo not given)	0.8	-1.8	-2.1	i	/	-3.4
CC1CC(C)CN(C(=O)CSc2nnc3ccccn23)C1 (stereo not given)	-19.4	-1.9	5.9	i	-4.5	6.2
NCCCCNCCCN	-3.3	79.3*	62.0	i	-2.2	-28.8
CN(C)c1ccc2nc3c(=O)[nH]c(=O)nc-3n(CC(O)C(O)C(O)CO)c2c1 (stereo not given)	85.1	18.1*	14.6	i	-9.7	-5.4
Cc1ccc(C(=O)Nn2c(N)c(S(=O)(=O)c3ccc(C)cc3)c3nc4ccccc4nc32)cc1	0.9	5.4	20.4*	i	-6.3	0.0
CCOC(=O)c1cn(CC(=O)Nc2ccc(OC)cc2OC)nn1	0.9	-4.2	-0.9	i	-1.7	3.4
O=S(=O)(CCN1CCN(C(c2ccccc2)c2ccccc2)CC1)C(F)(F)F	-4.8	-14.3	77.3*	i	-14.3	-34.5
Cc1ccc(C(NC(=O)C2CCN(CCOc3ccccc3)CC2)c2ccccn2)cc1 (stereo not given)	1.5	-8.6	33.3*	i	/	-23.5
Cc1nn(CC(=O)OCC(=O)c2ccccc2)c(C)c1[N+](=O)[O-]	-6.9	-0.9	-13.6	i	-4.3	3.3
CCOC(=O)C(Cc1ccc(NC(=O)/C(=C/c2ccccc2)NC(=O)c2ccccc2)cc1)N1C(=O)c2ccccc2C1=O (stereo not given)	15.8	-0.6	14.9	i	1.6	-2.8
Cc1ccc(NC(=O)c2ccc(F)cc2F)cc1	40.9*	-4.0	5.6	i	1.6	-0.8
Nc1nnc(SCC(=O)NNC(=O)c2ccccc2)s1	1.7	-1.3	12.4	i	0.1	-5.0
SMILES	SKN-1 inh	CHRM1 agonist	CHRM1 antagonist	Myeloid diff MLP	ATG4B inh	CHRM1 PAM
CCC1(CC)NC(=O)N(CC(=O)N2CCc3ccccc32)C1=O	5.5	-5.2	-22.6	i	0.8	9.6
Cc1ccc(C(=O)N/N=C/c2ccc([N+](=O)[O-])s2)cc1	8.7	0.8	-8.5	?	-10.9	8.2
O=C(COC(=O)c1cc(Br)ccc1O)NCCC1=CCCCC1	24.5	-4.7	-6.8	i	/	2.4
CN(Cc1ccc(OC(F)F)cc1)C(=O)c1cccc(S(=O)(=O)N2CCN(c3ccccc3)CC2)c1	-3.1	0.0	46.4*	i	-12.0	-19.9
CC1CC(C)CN(C(=O)c2cccc(N3C(=O)c4ccccc4C3=O)c2)C1 (stereo not given)	6.5	-4.4	-11.2	i	38.9	7.9
CC(C)C(NC(=O)c1ccccc1)C(=O)NC1CCCc2ccccc21 (stereo not given)	-8.8	-1.1	-5.3	i	4.5	3.2
Cc1ccc([C@@H]2C[C@H]3[C@@H](CN2S(=O)(=O)c2ccc(Cl)cc2)C(=O)C[C@@H](c2ccc(Cl)cc2)N3S(=O)(=O)c2ccccc2C)cc1	2.8	-1.3	-3.0	i	/	3.0
CN1CCN(C(=O)c2ccc(COc3ccc(C(C)(C)C)cc3)o2)CC1	8.8	-2.7	38.9*	i	-6.4	-21.4
COC(=O)C(Cc1ccc(O)cc1)NC(=O)c1ccc2c(c1)OCCO2 (stereo not given)	-23.3	-1.1	-6.7	i	1.5	8.1
C[N+](C)(C)C/C=C1/COCO1	9.0	90.6*	96.2*	i	-2.2	-17.1
Fc1cccc(CSc2ccc(-c3ccco3)nn2)c1	49.4*	-6.3	-2.7	i	7.4	8.5
CC1(C(=O)NCc2ccccc2)CN(S(C)(=O)=O)CC(=O)N1Cc1cccc(F)c1 (stereo not given)	-15.0	/	/	i	/	/
Cc1cc(NC(=O)CS(=O)(=O)c2cn(Cc3cccc(C(F)(F)F)c3)c3ccccc23)no1	-0.5	18.1*	-7.5	i	/	7.3
CCN=C(NCC)SC1CC(=O)N(c2cccc(OC)c2)C1=O (stereo not given)	-0.6	-0.2	32.0*	i	0.9	-14.3
CCCCCCNC(=O)O[C@H]1C[C@@H]2C(=O)N(c3ccccc3)C(=O)[C@@H]2[C@@H]2CN(S(=O)(=O)c3ccc(C)cc3)C[C@]12O	0.0	-6.0	-17.4	i	/	6.0
CCc1ccc(C(=O)Nc2ccc3nc(C)ccc3c2)cc1	44.0*	-4.5	-11.9	i	-6.0	12.8
Cc1ccc(NC(=O)c2sc3ncn(CC(=O)N4CCN(c5ccccn5)CC4)c(=O)c3c2C)cc1F	19.5	0.6	26.0	i	-14.8	-17.6
CC(C)CNC(=O)N1c2ccccc2Sc2ccccc21	2.7	-6.2	-2.9	i	-6.4	-6.6
C[C@@]12C(=O)Nc3cc(F)ccc3C(=O)N1[C@H]1c3ccccc3OC[C@@H]1[C@@H]2c1ccccc1	14.0	-5.0	75.2*	i	-2.4	-33.2
Cc1noc(C)c1S(=O)(=O)N(C)C[C@H]1OCc2cn(nn2)CCCC(=O)N([C@H](C)CO)C[C@@H]1C	3.6	-3.9	-8.9	?	/	2.0
O=c1[nH]n2c(=O)c3c([nH]c2c1N=Nc1cccc(Cl)c1)CCCC3	-6.3	-4.7	-3.9	i	-5.5	9.7
COc1cccc(Nc2nc(C(N)Cc3ccc(F)cc3)cs2)n1 (stereo not given)	18.3	12.3	-0.1	+	/	7.2
